Measured values as given in PubChem BioAssay.
Values without a mark were called inactive. Active and inactive are the calls of the source. Unless noted, no stated cut-off is given here; in the data, active means inhibition above about 25%; inactive means the rest.

What was measured:
[1] = biological target: Nuclear receptor coactivator 1 (Homo sapiens) (UniProt Q15788); experiment: SRC1 coactivator transcriptional activity inhibitors, confirmation, cell-based, luminescence, quadruplicate (AID 588820;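 active means mean inhibition above 46.68%, the untreated control wells mean plus 3 SD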;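 further: 0% = DMSO wells and 100% = gossypol 36 µM treated wells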); conditions: HEK293 GAL4-SRC1 luciferase reporter, at 3.6 µM, hits give high values
Sequence of Nuclear receptor coactivator 1 (Homo sapiens) (Q15788 whole entry, looked up, the tested form may be a part): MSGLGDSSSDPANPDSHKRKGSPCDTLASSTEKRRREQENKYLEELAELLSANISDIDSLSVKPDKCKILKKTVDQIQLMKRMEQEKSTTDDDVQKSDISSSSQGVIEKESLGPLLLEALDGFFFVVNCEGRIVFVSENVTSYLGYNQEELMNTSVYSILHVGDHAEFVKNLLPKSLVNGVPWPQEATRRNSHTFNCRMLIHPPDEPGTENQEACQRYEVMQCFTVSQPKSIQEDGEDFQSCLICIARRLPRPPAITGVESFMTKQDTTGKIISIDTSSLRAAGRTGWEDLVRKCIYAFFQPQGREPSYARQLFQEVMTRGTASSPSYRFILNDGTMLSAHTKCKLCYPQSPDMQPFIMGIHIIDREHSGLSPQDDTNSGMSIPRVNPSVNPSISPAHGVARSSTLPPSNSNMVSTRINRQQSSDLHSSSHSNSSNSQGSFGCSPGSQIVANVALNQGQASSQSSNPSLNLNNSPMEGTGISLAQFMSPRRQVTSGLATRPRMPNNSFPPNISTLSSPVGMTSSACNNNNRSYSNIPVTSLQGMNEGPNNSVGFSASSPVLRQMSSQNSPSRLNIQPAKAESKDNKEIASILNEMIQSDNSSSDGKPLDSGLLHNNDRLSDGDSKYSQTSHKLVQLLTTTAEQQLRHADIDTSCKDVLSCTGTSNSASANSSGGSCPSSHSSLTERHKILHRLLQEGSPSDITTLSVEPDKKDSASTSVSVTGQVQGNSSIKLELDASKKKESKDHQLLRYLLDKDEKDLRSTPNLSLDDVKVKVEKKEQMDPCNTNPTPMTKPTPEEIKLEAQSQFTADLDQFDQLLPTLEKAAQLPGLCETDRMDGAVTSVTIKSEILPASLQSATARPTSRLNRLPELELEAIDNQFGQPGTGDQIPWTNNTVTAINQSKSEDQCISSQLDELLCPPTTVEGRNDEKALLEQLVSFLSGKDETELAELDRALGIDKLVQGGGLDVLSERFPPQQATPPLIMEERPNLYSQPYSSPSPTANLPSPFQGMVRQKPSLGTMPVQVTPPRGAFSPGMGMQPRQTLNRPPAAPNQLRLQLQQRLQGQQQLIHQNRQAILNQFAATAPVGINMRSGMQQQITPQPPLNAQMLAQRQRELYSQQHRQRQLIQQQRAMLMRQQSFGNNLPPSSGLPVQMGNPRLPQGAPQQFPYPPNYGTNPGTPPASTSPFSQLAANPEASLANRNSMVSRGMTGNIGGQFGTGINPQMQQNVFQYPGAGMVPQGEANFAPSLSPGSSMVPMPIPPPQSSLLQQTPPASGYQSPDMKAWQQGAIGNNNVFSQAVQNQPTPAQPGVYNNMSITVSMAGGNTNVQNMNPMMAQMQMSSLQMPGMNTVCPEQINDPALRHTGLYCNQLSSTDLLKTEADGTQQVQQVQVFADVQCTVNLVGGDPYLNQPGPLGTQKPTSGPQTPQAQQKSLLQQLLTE

[2] = VP16 transactivation inhibitors, counter-screen for SRC1 inhibitor project, cell-based, luminescence, high throughput (AID 588824); conditions: cell-based VP16 transactivation luciferase luminescence; at 3.6 µM; hits give high values

## COc1ccc(C(=O)Nc2ccnn2C2CCN(C3CCC3)CC2)cc1
[1]
  inhibition: -28.9%
[2]
  inhibition: -0.43%

## Cc1ccc(C)c(NC(=O)CCc2ccc(C)o2)c1
[1]
  inhibition: 5.55%
[2]
  inhibition: -2.65%

## CC(C)C(=O)NC(Nc1cccc([N+](=O)[O-])c1)C(Cl)(Cl)Cl (centres undefined)
[1]
  inhibition: 1.13%
[2]
  inhibition: 0.4%

## COc1ccc2cc3c(N)nn(C(=O)c4cccc([N+](=O)[O-])c4)c3nc2c1
[1]
  inhibition: 51.3% (active)
[2]
  inhibition: 36.1% (active)

## Cc1cccc(NC(=O)CSc2nnc(NC(=O)C3CC3)s2)c1C
[1]
  inhibition: -3.25%
[2]
  inhibition: 6.7%

## O=C(Nc1ccc2c(c1)OCCO2)C(c1cc2ccccc2o1)N1CCN(C/C=C/c2ccccc2)CC1 (centres undefined)
[1]
  inhibition: -6.79%
[2]
  inhibition: -12.4%

## CC(C)OCCCn1c(=O)c2ccccc2n2c(CCC(=O)N3CCN(c4ccccn4)CC3)nnc12
[1]
  inhibition: -22.8%
[2]
  inhibition: -9.58%

## Cc1cc([N+](=O)[O-])nn1CCCC(=O)Nc1ccc(Cl)cc1Cl
[1]
  inhibition: -11.6%
[2]
  inhibition: -4.49%

## Cc1c(O)ccc(/C(Cc2ccc3ccccc3n2)=N\N)c1O
[1]
  inhibition: -105%
[2]
  inhibition: -61.3%

## C=CCn1c(Oc2ccccc2F)nc2c1c(=O)n(C)c(=O)n2C
[1]
  inhibition: 46.6%
[2]
  inhibition: 23.6%

## Nn1c(SCC(=O)Nc2ccccc2)nnc(Cc2ccccc2)c1=O
[1]
  inhibition: 0.49%
[2]
  inhibition: 5.01%

## O=C(CNC(=O)Cc1ccccc1)N=Nc1c(O)n(Cc2ccc3c(c2)OCO3)c2ccccc12
[1]
  inhibition: 3.52%
[2]
  inhibition: 3.04%
